Assay outcomes as filed in PubChem BioAssay.
In the library only some 1.9% were active in any assay of this set; here they are far more common.
Ba/F3 V617F tox: loss of viability in JAK2V617F-driven Ba/F3 cells. 220,000 tested, 1.1% active. inhibition, % at 5.6 µM. Ba/F3 EpoR-JAK2V617F viability, ATP luminescence;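 active = inhibition above the campaign mean plus 3 SD over all tested compounds, cut at about 24% in these data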;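 note: cytokine-independent growth of Ba/F3 cells driven by EpoR plus mutant JAK2; 0% = DMSO-treated cells and 100% = JAK inhibitor I control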
BaF3 tox: counter-screen for JAK2V617F inhibitors: parental Ba/F3 viability inhibitors. inhibition, % at 5.6 µM. 220,000 tested, 1.1% active. CellTiter-Glo ATP luminescence. AID 1486;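 active = inhibition above a per-campaign cutoff, the mean inhibition of all tested compounds plus 3 SD, cut at about 27% in these data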;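 note: 0% = DMSO wells and 100% = JAK Inhibitor I control wells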
APP transl inh: APP translation inhibition; SH-SY5Y APP 5'UTR-luciferase reporter, luminescence; inhibition, % at 2 µM; 190,000 tested, 0.82% active;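 active = inhibition above a set limit, derived from the sample mean plus 3 SD, cut at about 45% in these data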
KLF5 inhibitor: inhibitors of KLF5 expression; DLD-1 KLF5 promoter-luciferase reporter, luminescence; 290,000 tested, 0.23% active; inhibition, % at 5 µM;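 active = inhibition above a per-plate limit of that plate's mean compound inhibition plus 3 SD, cut at about 60% in these data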;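 note: 0% = DMSO wells and 100% = LY294002 at 200 µM; higher means less KLF5 promoter-driven luciferase light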
IEC-6 tox: IEC-6 cytotoxicity, counter-screen for KLF5 inhibitors | inhibition, % at 5 µM | AID 1825 | 290,000 tested, 0.78% active | luminescence viability;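 note: 0% = plate median of test compound wells and 100% = cytotoxic reference compound wells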
IEC-6 tox confirm: IEC-6 cytotoxicity, confirmation assay. AID 1907. IEC-6 rat intestinal epithelial viability, luminescence. 1,900 tested, 63% active. shares compounds with IEC-6 tox. inhibition, % at 5 µM;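 note: 0% = vehicle and 100% = reference cytotoxic drug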
Active calls of the source: *; nt = no result given. Cut-off read from the data, not from the text of the source, unless noted: active = inhibition above about 22%; inactive = the rest.

SMILES	Ba/F3 V617F tox	BaF3 tox	APP transl inh	KLF5 inhibitor	IEC-6 tox	IEC-6 tox confirm
COc1cc(C(=O)Nc2ccccc2C(=O)Nc2ccccn2)cc(OC)c1OC	nt	nt	nt	34	33*	21
Cn1cccc1C(=O)OCC(=O)N1c2ccccc2NC(=O)C1(C)C	5	10	3	2	1	nt
COc1ccc(CC(=O)NCc2ccccc2)cc1	nt	nt	nt	45	50*	37*
Cc1ccc(-c2ocnc2C(=O)Nc2ccccc2NC(=O)c2ccccn2)cc1	nt	nt	nt	-20	27*	20
CN(Cc1ccccc1)C(=O)COC(=O)c1cncc(Br)c1	-2	12	10	8	-4	nt
COc1ccc2c(c1)C(=O)C(=O)N2CC1COc2ccccc2O1 (stereo not given)	nt	nt	nt	12	83*	9
O=S1(=O)c2cccc3cccc(c23)N1CCBr	nt	nt	nt	5	1	nt
CCc1ccccc1Nc1ncnc2ccccc12	nt	nt	nt	-39	0	nt
CCOC(=O)C1CCN(C(=O)Nc2ccc(OC(F)(F)F)cc2)CC1	-1	0	nt	-44	4	nt
CCCCCCCCCn1c2c(c(=N)c3c1CCC3)CCC2	98*	91*	18	52	44*	50*
COc1ccc(/C=C2\CCc3ccccc3C2=O)cc1O	nt	nt	nt	3	28*	3
N#CC1=C(N)Oc2cc(N)ccc2C1c1cc(Br)cs1 (stereo not given)	nt	nt	nt	1	24*	10
Cc1onc(C(=O)Nc2cccnc2Cl)c1[N+](=O)[O-]	-2	2	-13	-35	7	nt
CCOc1ccc(N(CC(=O)NC2CCCCC2)C(=O)CCC(=O)Nc2cc(C)ccn2)cc1	nt	nt	nt	-30	-5	nt
O=c1c2cccnc2[nH]c(=S)n1CCCN1CCN(c2ccc(F)cc2)CC1	-1	3	-1	5	15	nt
CCOc1ccc2c(c1)C(=O)C(=O)N2CC1COc2ccccc2O1 (stereo not given)	nt	nt	nt	-6	72*	14
Cc1nnc(N/N=C/c2ccc(-c3ccccc3F)o2)n1N	5	8	-36	-98	102*	5
CCn1cc(CNC(=O)c2cc(-c3cc(OC)ccc3OC)nc3ccccc23)c(C)n1	4	7	14	6	10	nt
CCO[C@@H]1OC(C(=O)Nc2ccccc2)=C[C@H](c2coc3ccccc3c2=O)[C@H]1CCCO	6	-4	4	-22	25*	5
Cc1c(C(N)=O)sc2ncn(CC(=O)NCCc3ccccc3)c(=O)c12	0	3	-4	-21	-2	nt
Cc1ccn2cc(-c3ccc(O)c(O)c3)nc2c1	nt	nt	nt	-58	23*	13
COc1ccc(C(=O)c2sc(Nc3ccccc3)nc2C)cc1	nt	nt	nt	-15	-2	nt
Cc1nc(C)n(CC(C)C(=O)N2CCN(S(=O)(=O)c3ccc(Cl)cc3)CC2)n1 (stereo not given)	nt	nt	nt	-6	-1	nt
COc1cc(NC(=O)CSc2nnc3c(C)cc4c(C)ccc(C)c4n23)c(C(=O)O)cc1OC	5	10	7	-27	4	nt
COc1cc(OC)cc(C(=O)NCC(=O)Nc2ccc(-c3ccccc3)cc2)c1	nt	nt	nt	-14	30*	9
SMILES	Ba/F3 V617F tox	BaF3 tox	APP transl inh	KLF5 inhibitor	IEC-6 tox	IEC-6 tox confirm
O=C(Nc1cc(=O)[nH]c(=O)[nH]1)c1cccc(C(F)(F)F)c1	nt	nt	nt	-16	-2	nt
CCc1nnc(NC(=O)c2ccc(OC)cc2)s1	-1	7	-129	-34	36*	2
CCn1c(SCC(=O)Nc2ccccc2)nnc1-c1cccs1	-3	-3	nt	-22	-6	nt
O=C(NCc1ccc(F)cc1)C(c1cccnc1)N(C(=O)c1csnn1)c1ccccc1 (stereo not given)	nt	nt	nt	-20	1	nt
C/C(=N\NC(=O)c1cc(C2CC2)nc2ccccc12)c1ccc(O)cc1O	nt	nt	nt	61	51*	43*
COc1cc(C(=O)Nc2ccc3c(c2)ncn3C)cc(OC)c1OC	nt	nt	nt	50	55*	34*
Cc1cccc(Nc2ncnc3ccc(Br)cc23)c1	7	10	-12	5	42*	42*
CCN1CCS/C1=C\C=C\C1=[N+](CC)CCS1	101*	90*	-3	5	37*	31*
COc1cccc(Nc2cc(C)c3ccccc3n2)c1	nt	nt	nt	-83	11	nt
COc1ccc(C)cc1NC(=O)C(c1ccccc1)N1CCNC(=O)C1 (stereo not given)	2	5	-10	-17	0	nt
O=C(N/N=C/c1ccc2c(c1)OCO2)c1cccc2ccccc12	nt	nt	nt	24	28*	25*
CCn1c2ccccc2c2cc(NC(=O)COc3ccc(OC)cc3)ccc21	-1	4	3	-37	5	nt
CCN1CCN(C(=O)c2ccc3nc(-c4ccccc4)c(-c4ccccc4)nc3c2)CC1	nt	nt	nt	-29	-6	nt
N#CC1=C(N)Oc2cc(N)ccc2C1c1ccsc1 (stereo not given)	-2	7	4	-27	-2	nt
Oc1ccc(-c2nccc(-c3ccccn3)n2)cc1	nt	nt	nt	-105	-1	nt
Cc1ccnc(Nc2nc(-c3ccc(O)c(O)c3)cs2)c1	nt	nt	nt	-86	36*	18
CCOc1ccccc1N1CC(O)=C(c2nc3ccccc3s2)C1=N	83*	77*	92*	57	56*	60*
FC(F)(F)c1cnc(Sc2nnc(-c3cccs3)n2CC2CCCO2)c(Cl)c1 (stereo not given)	1	0	0	-47	25*	34*
CC(C)=CC(=O)N1CCC(N2CCC(C(=O)NCC3CCCO3)CC2)CC1 (stereo not given)	nt	nt	nt	-25	-6	nt
Cc1ccccc1OCCOC(=O)c1c(-c2ccccc2)noc1C	nt	nt	nt	38	54*	28*
Cc1ccc(NC(=O)N2CCC(C(=O)NCCC3=CCCCC3)CC2)cc1	-5	1	14	-17	4	nt
CC(=O)N(/N=C/c1ccc([N+](=O)[O-])o1)c1nc2ccccc2c(=O)n1-c1ccccc1	5	4	nt	14	55*	8
COc1ccc(Cl)cc1NC(=O)NC1CCCCC1	-4	6	9	-32	-7	nt
CCOc1ccc(-c2c(C(=O)N/N=C/C3CCCCC3)nnn2-c2nonc2N)cc1	nt	nt	nt	-2	-7	nt
CCn1c(CCNC(=O)c2cccs2)nnc1SCC(=O)NC1CCCCC1	6	2	-27	-28	25*	5
Cc1ccc(S(N)(=O)=O)cc1NC(=O)C(c1ccccc1)c1ccccc1	nt	nt	nt	-24	-6	nt
S=C(Nc1ccccc1)Nc1nccs1	2	0	nt	-115	42*	8
CC(C)Cn1cnc2c1c(=O)[nH]c(=O)n2Cc1ccccc1	nt	nt	nt	-42	-6	nt
CN(CC(=O)N1CCOCC1)S(=O)(=O)c1ccc2ccccc2c1	nt	nt	nt	-20	0	nt
CC(C)c1nc(SCC(=O)NC2CCCC2)c2c(=O)n(C)c(=O)n(C)c2n1	nt	nt	nt	-5	5	nt
